{"source": "PubChem BioAssay (NCI)", "note": "“And” between values parts separate entries of the source, which are not always exact repeats. Equal entries are not always repeated. About 83,000 compounds went through this panel and 20% of them were active in at least one assay; those are over-represented in the sample as a whole.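 Activity criterion: percent growth below 10, measured after cells in 96-well plates were exposed to a single compound concentration for 48 hours.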 The source made the active and inactive calls."}
{"tested_on": "HL-60(TB) leukemia", "experiment": "NCI-60 one-dose screen, 48 h (100 = growth as untreated, 0 = no growth, -100 = all killed)", "conditions": "10 µM unless noted"}
{"compound": "O=[N+]([O-])c1ccc(C2N(Cc3ccc(Cl)cc3)CCN2Cc2ccc(Cl)cc2)cc1", "growth": "86.9% (inactive)"}
{"compound": "Cc1ccccc1COc1ccc(-c2onc(C)c2-c2ccc(Cl)cc2)cc1", "growth": "17.7% (inactive)"}
{"compound": "COc1cc(C(=O)NNC(=O)c2ccc(NC(=O)CCl)cc2)cc(OC)c1OC", "growth": "77.9% (inactive)"}
{"compound": "Oc1ccc(CN2CCC(N3CCCCC3)CC2)c2cccnc12", "growth": "28.2% (inactive)"}
{"compound": "CC(=O)Nc1cc(S(=O)(=O)O)cc2cc(S(=O)(=O)O)c(N=Nc3ccccc3)c(O)c12", "growth": "109% (inactive) and 94.3% (inactive)"}
{"compound": "c1ccc(CO[C@H]2CO[C@H]3[C@@H]2OC[C@H]3OCc2ccccc2)cc1", "growth": "88.4% (inactive)"}
{"compound": "COc1ccc(S(=O)(=O)Nc2ccc(OCc3nnc(-c4ccc(Cl)cc4)o3)c(F)c2)cc1", "growth": "51.2% (inactive)"}
{"compound": "CC1=C(C)C[C@]2(C(=O)O[C@H]3CCCC[C@@H]32)[S@](=O)C1", "growth": "98.1% (inactive)"}
{"compound": "CCN(CC)C(=O)/C=C(/C)c1ccccc1", "growth": "101% (inactive)"}
{"compound": "COc1cccc(-n2cc(-c3nc(Nc4cc(C)[nH]n4)c4ccccc4n3)nn2)c1", "growth": "48.1% (inactive)"}
{"compound": "O=C1N(Cc2ccccc2Cl)c2ccccc2C12NN=C(c1cccc(Cl)c1)S2", "note": "(stereo not given)", "growth": "28.7% (inactive)"}
{"compound": "COc1ccc(C(=O)c2cc(OC)c3c(c2)OCO3)cc1O", "growth": "13.4% (inactive)"}
{"compound": "NC(=O)CN1C(=O)c2ccccc2C1=O", "growth": "96.6% (inactive)"}
{"compound": "Clc1ccc(Nc2nnc(COc3ccccc3)c3ccccc23)cc1", "growth": "-15.7% (active)"}
{"compound": "COc1ccc(C2C=C(c3ccc(Cl)cc3)N=C3SC=CN32)cc1", "note": "(stereo not given)", "growth": "113% (inactive)"}
{"compound": "COc1ccc2c(c1)O/C(=C/c1ccc(OCC(=O)c3ccccc3)cc1)C2=O", "growth": "88.7% (inactive)"}
{"compound": "Cn1cnc([N+](=O)[O-])c1Sc1ncn[nH]1", "growth": "105% (inactive)"}
{"compound": "CSc1oc(C)nc1[P+](c1ccccc1)(c1ccccc1)c1ccccc1", "growth": "46.5% (inactive)"}
{"compound": "O=C(O)CN(CCN(CC(=O)O)CC(=O)O)CCN(CC(=O)O)CC(=O)O", "growth": "-51.1% (active) and 109% (inactive) and 94.7% (inactive)"}
{"compound": "CCOC(=O)c1ccc(NC(=O)c2nc(-c3cc(OC)c(OC)c(OC)c3)n(-c3ccc(Cl)cc3)n2)cc1", "growth": "77.3% (inactive)"}
{"compound": "CC[C@@]1(O)C(=O)OCc2c1cc1n(c2=O)Cc2cc3c(CN(C)C)c(O)ccc3nc2-1", "growth": "-7.06% (active) and -36.1% (active)"}
{"compound": "COc1ccccc1C(C)=O", "growth": "105% (inactive) and 102% (inactive)"}
{"compound": "Cc1cccc2c3c(sc12)C(c1ccc(Cl)cc1)C(C#N)=C(/N=C/c1ccc(Cl)cc1)O3", "note": "(stereo not given)", "growth": "-22% (active)"}
{"compound": "COc1nccnn1", "growth": "185% (inactive)"}
{"compound": "N=C(N)c1ccc(-c2ccc(-c3ccc(F)cc3)o2)o1", "growth": "-44.2% (active)"}
{"compound": "CN1CCN(c2ccc(NC(=O)c3cncnc3Nc3ccc(OCc4ccccn4)c(Cl)c3)cc2)CC1", "growth": "-57.9% (active)"}
{"compound": "COc1ccc(C(=O)c2ccc(OC)c(OC)c2OC)cc1", "growth": "22.3% (inactive) and -8.89% (active)"}
{"compound": "Cc1cc(C)cc(CCCCCCCCCCCCCCCCCC(=O)O)c1", "growth": "71% (inactive)"}
{"compound": "COc1ccccc1NC(=O)c1sc2nc3c(cc2c1N)C(=O)CCC3", "growth": "98.6% (inactive)"}
{"compound": "O=C1C2=C(CCN(Cc3ccccc3)C2)N2CCN=C2N1Cc1ccc(F)cc1F", "growth": "27.8% (inactive)"}
{"compound": "COc1cc(/C=C/C(=O)c2ccc(Nc3ncnc4cc(OC)c(OC)cc34)cc2)cc(OC)c1", "growth": "94.2% (inactive)"}
{"compound": "COc1ccccc1P(c1ccccc1OC)c1ccccc1OC", "growth": "101% (inactive)"}
{"compound": "CC(C)OCc1cc(CN2CCN(c3cccc(Cl)c3)CC2)c(O)c2ncccc12", "growth": "-46% (active)"}
{"compound": "Cc1ccc(C(C)C)cc1C(=O)C[n+]1ccccc1", "growth": "115% (inactive)"}
{"compound": "COCCN(C(=O)c1ccc(F)cc1F)c1c(N)n(Cc2ccccc2)c(=O)[nH]c1=O", "growth": "132% (inactive)"}
{"compound": "COC(=O)c1cc(=O)nc(N/N=C/c2ccco2)s1", "growth": "116% (inactive)"}
{"compound": "O=C(NCc1ccccc1)Nc1ccccc1CNc1nc(Nc2ccc(OCCN3CCCC3)cc2)ncc1Cl", "growth": "62.4% (inactive)"}
{"compound": "COc1cccc2cc(-c3nc(C4CCC(C(=O)O)CC4)n4ncnc(N)c34)[nH]c12", "note": "(stereo not given)", "growth": "33.3% (inactive)"}
{"compound": "O=C1C=CC[C@H](/C=C/c2ccccc2)O1", "growth": "13.5% (inactive) and -34.5% (active)"}
{"compound": "O=C(Nc1ccc(I)cc1F)c1cc(Br)ccc1O", "growth": "-31.3% (active)"}
